Data on 5 molecules can be found in the supplement of paper PMC7411054.

Common to all, as to conditions: treatment time: 24 h
The test system of test [1] is A549-ACTB-RAB5A. The test can be described thus: lowest phenotypically active concentration; higher = less potent. In a few lines: (§1)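 Four wells per concentration (0.3, 1, 3 or 9 µM) were treated for 24 h in each of fifteen gene-edited reporter lines from A549, HepG2 and WPMY1 cells, then imaged live. After normalising live-cell features to solvent control wells, deviation was defined as ≥3 of 4 wells lying past the 95th percentile of control Euclidean distances. Reproducibility was defined as a median replicate Pearson correlation above the 95th percentile of non-replicates. Both had to hold for phenotypic activity.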

Test [2] deals with A549-GM130-SQSTM1. The test is described as above. In a few lines: as §1
Test [3] has as its system A549-TUBA1B-RELA. Described as above. In a few lines:
as §1

Test [4] concerns HepG2-ACTB-RAB5A. Described as above. The procedure, abridged:
as §1

Test [5] has as its system WPMY1-GM130-SQSTM1. Described as above. In a few lines: as §1
For test [6], the system named is A549-ACTB-RAB5A. The test can be described thus: phenotypically active (imaging signature differs from DMSO and reproducible) at any of 0.3-9 uM (binary (1 = active, 0 = inactive)); higher = active. In a few lines:
as §1

In test [7] the test system is A549-CANX-COX4. The description is as above. In a few lines:
as §1

Test [8] deals with A549-GM130-SQSTM1. Described as above. The procedure, abridged:
as §1

The test system of test [9] is A549-TP53BP1-CLTA. The description is as above. In a few lines: as §1
Test [10] deals with A549-TUBA1B-RELA. The test is described as above. In a few lines:
as §1

Test [11] deals with HepG2-ACTB-RAB5A. The test is described as above. In a few lines: as §1
For test [12], the system named is HepG2-CANX-COX4. The description is as above. The procedure, abridged: as §1
Test [13] relates to HepG2-GM130-SQSTM1. Described as above. In a few lines: as §1
The test system of test [14] is HepG2-TP53BP1-CLTA. The description is as above. In a few lines: as §1
In test [15] the test system is HepG2-TUBA1B-RELA. Described as above. In a few lines:
as §1

In test [16] the test system is WPMY1-ACTB-RAB5A. Described as above. The procedure, abridged: as §1
The subject of test [17] is WPMY1-CANX-COX4. The test is described as above. In a few lines:
as §1

The subject of test [18] is WPMY1-GM130-SQSTM1. The test is described as above. In a few lines: as §1
In test [19] the test system is WPMY1-TP53BP1-CLTA. Described as above. The procedure, abridged: as §1
Test [20] relates to WPMY1-TUBA1B-RELA. The description is as above. The procedure, abridged: as §1

SMILES strings stand for the structures.

As for `CN1C(=O)/C(=C2/Nc3ccccc3/C2=N/O)c2ccc(Br)cc21`, the “lowest phenotypically active concentration” value in test [1], in test [2], in test [3], in test [4] and in test [5] was at most 0.3 µM each time. The phenotypically active was 1 (active) in test [6]; 0 (inactive) in test [7]; 1 (active) in test [8]; 0 (inactive) in test [9]; 1 (active) in test [10]; 1 (active) in test [11]. Besides, the phenotypically active was 1 (active) in test [12]; 0 (inactive) in [13]; 0 (inactive) in test [14]; 0 (inactive) in test [15]; 1 (active) in test [16]; 1 (active) in test [17]. Besides, the phenotypically active was 1 (active) in test [18], 0 (inactive) in test [19] and 0 (inactive) in test [20].

As for `O=C(Nc1nc2cc(C(F)(F)F)cc(NC3CC3)n2n1)c1cccnc1`, the “lowest phenotypically active concentration” value in test [1] was determined as 3 µM; in test [2] it was 3 µM; in test [3] it was 9 µM. Besides, the phenotypically active is 1 (active) in test [6]; 0 (inactive) in [7]; 1 (active) in [8]; 0 (inactive) in test [9]; 1 (active) in test [10]; 0 (inactive) in test [11]. Further, the phenotypically active was 1 (active) in [12]; 0 (inactive) in test [13]; 1 (active) in test [14]; 1 (active) in test [15]; 1 (active) in test [16]; 1 (active) in test [17]. In addition, the phenotypically active in test [18] was 0 (inactive); in [19], 1 (active); in [20], 0 (inactive).

In the case of `CC1=C(/C=C/C(C)=C\C=C\C(C)=C\C(=O)O)C(C)(C)CCC1` [tretinoin], the “lowest phenotypically active concentration” value in test [1] is 3 µM; in test [2], 3 µM; in test [3], 3 µM; in [4], 1 µM; in test [5] it was at most 0.3 µM. The phenotypically active in test [6] was 1 (active); in [7], 0 (inactive); in test [8], 1 (active); in test [9], 0 (inactive); in [10], 1 (active); in [11], 1 (active). Moreover, the phenotypically active in test [12] was 1 (active); in test [13] it was 1 (active); in [14] it was 0 (inactive); in test [15], 0 (inactive); in test [16] it was 1 (active); in [17], 1 (active). Also, the phenotypically active in test [18], in test [19] and in [20] was 1 (active) throughout.

In the case of `CN1CCC(CN2c3ccccc3Sc3ccccc32)C1` (configuration not stated) [methdilazine], the “lowest phenotypically active concentration” value worked out at 9 µM in [1]; 3 µM in test [2]; 3 µM in [3]; 9 µM in test [4]; 3 µM in test [5]. Besides, the phenotypically active in test [6] was 1 (active); in test [7], 0 (inactive); in [8] it was 1 (active); in test [9] it was 0 (inactive); in test [10] it was 1 (active); in test [11] it was 1 (active). Moreover, the phenotypically active in test [12] is 0 (inactive); in test [13], 1 (active); in test [14] it was 1 (active); in test [15], 1 (active); in [16] it was 1 (active); in test [17] it was 1 (active). Moreover, the phenotypically active in test [18], in test [19] and in test [20] was 1 (active) in each case.

As for `N#Cc1cccc(-c2c[nH]c3ncnc(N4CCOCC4)c23)c1`, the “lowest phenotypically active concentration” value in test [1] worked out at 9 µM; in test [2], 9 µM; in [3] it was 9 µM; in [4] it was 3 µM. Further, the phenotypically active in test [6] was 1 (active); in test [7] it was 0 (inactive); in test [8] it was 1 (active); in test [9], 0 (inactive); in test [10] it was 1 (active); in [11] it was 1 (active). Moreover, the phenotypically active in test [12], in [13], in [14], in [15], in [16] and in test [17] was 1 (active) each time. In addition, the phenotypically active in test [18] is 0 (inactive); in [19], 1 (active); in test [20], 0 (inactive).
